PubChem BioAssay (Tox21)
Inconclusive results are not listed. Activity calls are given as the source filed them. Unless noted, calls come from the whole dose curve; as a rule, active = well fitted curve in the direction sought with a large enough effect in the repeat runs; inconclusive = weak or mixed curves; inactive = no such curve, though single readings can be large; an effect the other way counts as inactive or inconclusive.

Legend:
[1] = qHTS assay to test for compound auto fluorescence at 535 nm (green) in HEK293 cells (AID 720680)
[2] = qHTS assay to test for compound auto fluorescence at 460 nm (blue) in HEK293 cell free culture (AID 720681)
Outline: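 Test compounds were pinned into cell-free culture medium (DMEM with 10% FBS) and fluorescence was read directly at Ex/Em 405/460 nm. Signals were expressed as fluorescence equivalents of triamterene, with DMSO vehicle as control.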

[3] = qHTS assay to test for compound auto fluorescence at 535 nm (green) in HEK293 cell free culture (AID 720682)
Outline: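 Steps: dispense DMEM/10% FBS into empty wells; pin in compound or DMSO; measure fluorescence at 485/535 nm. Values are fluorescein equivalents.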

[4] = qHTS assay to test for compound auto fluorescence at 590 nm (red) in HEK293 cell free culture (AID 720683)
Outline: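 Tox21 10K library compounds were pinned into cell-free DMEM with 10% FBS and fluorescence was read at excitation 540 nm. Activity is expressed as Rose Bengal sodium equivalency.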

[5] = qHTS assay to test for compound auto fluorescence at 590 nm (red) in HepG2 cell free culture (AID 720684)
Outline: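 Measured in medium alone (MEM containing 10% FBS) following pintool addition of compound; emission at 590 nm with 540 nm excitation, referenced to Rose Bengal sodium.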

[6] = qHTS assay to test for compound auto fluorescence at 460 nm (blue) in HepG2 cell free culture (AID 720685)
Outline: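 Compound (23 nL) or DMSO pinned into cell-free MEM with 10% FBS; blue fluorescence read at 405/460 nm excitation/emission, expressed as auto-fluorescence equivalency to triamterene.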

[7] = qHTS assay to test for compound auto fluorescence at 535 nm (green) in HepG2 cell free culture (AID 720686)
[8] = qHTS assay to test for compound auto fluorescence at 460 nm (blue) in HepG2 cells (AID 720687)
Outline: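 Cells (2,000/well in MEM with 10% FBS) attached overnight at 37 C, then were exposed to compound or DMSO for 1 hr at 37 C, 5% CO2. Fluorescence read at Ex/Em 405/460 nm, expressed as triamterene-equivalent signal.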

[9] = molecular target: Glucocorticoid receptor (Homo sapiens) (UniProt P04150); assay: qHTS assay to identify small molecule agonists of the glucocorticoid receptor (GR) signaling pathway (AID 720691; active = well fitted activation curve with a large enough effect in the signal ratio in the repeat runs, not every such curve was filed as active; the % refers to the signal ratio)
Sequence of Glucocorticoid receptor (Homo sapiens) (P04150 whole entry, looked up): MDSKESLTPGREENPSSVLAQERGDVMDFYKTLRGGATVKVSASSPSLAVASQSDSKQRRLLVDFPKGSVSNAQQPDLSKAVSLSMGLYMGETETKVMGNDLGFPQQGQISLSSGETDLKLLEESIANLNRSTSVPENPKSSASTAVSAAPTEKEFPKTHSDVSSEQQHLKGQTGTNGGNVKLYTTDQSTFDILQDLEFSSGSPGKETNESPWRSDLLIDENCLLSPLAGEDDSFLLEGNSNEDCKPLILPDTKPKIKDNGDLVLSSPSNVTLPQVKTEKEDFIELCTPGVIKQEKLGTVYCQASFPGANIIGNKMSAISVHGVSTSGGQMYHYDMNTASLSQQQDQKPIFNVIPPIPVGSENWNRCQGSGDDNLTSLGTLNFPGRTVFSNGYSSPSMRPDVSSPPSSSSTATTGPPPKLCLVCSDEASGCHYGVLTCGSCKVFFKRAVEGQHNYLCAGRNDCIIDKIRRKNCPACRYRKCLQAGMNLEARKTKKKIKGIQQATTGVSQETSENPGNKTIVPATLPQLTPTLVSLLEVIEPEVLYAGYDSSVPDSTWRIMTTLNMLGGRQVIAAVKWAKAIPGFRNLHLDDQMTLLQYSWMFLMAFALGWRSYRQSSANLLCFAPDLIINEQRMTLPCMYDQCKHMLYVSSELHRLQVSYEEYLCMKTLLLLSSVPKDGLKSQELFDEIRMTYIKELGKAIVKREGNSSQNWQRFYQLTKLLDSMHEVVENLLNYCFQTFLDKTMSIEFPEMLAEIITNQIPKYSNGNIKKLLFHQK
Outline: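 Reporter read-out: fluorescence intensity following 2 h room-temperature LiveBLAzer B/G FRET substrate loading. Prior step: GR-bla HeLa cells held 4 h, then treated 18 h at 37 C.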

[10] = qHTS assay for identifying genotoxic compounds that show differential cytotoxicity against isogenic chicken DT40 cell lines with known DNA damage response pathways - wild type cell line (AID 743012); note: nearly all actives have a fitted effect of over 60% in size; note: potency is the fitted concentration of half-maximal effect
Outline: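 Using parental DT40 (300 cells/well), compounds delivered in DMSO incubate 40 h at 37 C/5% CO2. CellTiter-Glo reagent then stands 30 min at room temperature, and luminescence gives cell viability.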

[11] = qHTS assay to identify small molecule antagonists of the androgen receptor (AR) signaling pathway - cell viability counter screen (AID 743033; note: nearly all actives have a fitted effect of over 45% in size)
[12] = qHTS assay to identify small molecule antagonists of the androgen receptor (AR) signaling pathway using the MDA cell line - cell viability counter screen (AID 743041; note: nearly all actives have a fitted effect of over 45% in size)
Outline: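 Viability counter screen run alongside the AR antagonist reporter: cells seeded 5 h before compound, R1881 added, 16 h incubation at 37C without CO2, fluorescent CellTiter-Fluor signal quantified.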

[13] = qHTS assay to identify small molecule antagonists of the glucocorticoid receptor (GR) signaling pathway - cell viability counter screen (AID 720693); note: nearly all actives have a fitted effect of over 55% in size
[14] = qHTS assay for identifying genotoxic compounds that show differential cytotoxicity against isogenic chicken DT40 cell lines with known DNA damage response pathways - Rev3 mutant cell line (AID 743014); note: nearly all actives have a fitted effect of over 55% in size; note: potency is the fitted concentration of half-maximal effect
[15] = molecular target: Androgen receptor (Homo sapiens) (UniProt P10275); assay: qHTS assay to identify small molecule antagonists of the androgen receptor (AR) signaling pathway (AID 743035; active = well fitted inhibition curve with a large enough effect in the signal ratio in the repeat runs, not every such curve was filed as active; the % refers to the signal ratio; note: potency is the fitted concentration of half-maximal effect)
Sequence of Androgen receptor (Homo sapiens) (P10275 whole entry, looked up): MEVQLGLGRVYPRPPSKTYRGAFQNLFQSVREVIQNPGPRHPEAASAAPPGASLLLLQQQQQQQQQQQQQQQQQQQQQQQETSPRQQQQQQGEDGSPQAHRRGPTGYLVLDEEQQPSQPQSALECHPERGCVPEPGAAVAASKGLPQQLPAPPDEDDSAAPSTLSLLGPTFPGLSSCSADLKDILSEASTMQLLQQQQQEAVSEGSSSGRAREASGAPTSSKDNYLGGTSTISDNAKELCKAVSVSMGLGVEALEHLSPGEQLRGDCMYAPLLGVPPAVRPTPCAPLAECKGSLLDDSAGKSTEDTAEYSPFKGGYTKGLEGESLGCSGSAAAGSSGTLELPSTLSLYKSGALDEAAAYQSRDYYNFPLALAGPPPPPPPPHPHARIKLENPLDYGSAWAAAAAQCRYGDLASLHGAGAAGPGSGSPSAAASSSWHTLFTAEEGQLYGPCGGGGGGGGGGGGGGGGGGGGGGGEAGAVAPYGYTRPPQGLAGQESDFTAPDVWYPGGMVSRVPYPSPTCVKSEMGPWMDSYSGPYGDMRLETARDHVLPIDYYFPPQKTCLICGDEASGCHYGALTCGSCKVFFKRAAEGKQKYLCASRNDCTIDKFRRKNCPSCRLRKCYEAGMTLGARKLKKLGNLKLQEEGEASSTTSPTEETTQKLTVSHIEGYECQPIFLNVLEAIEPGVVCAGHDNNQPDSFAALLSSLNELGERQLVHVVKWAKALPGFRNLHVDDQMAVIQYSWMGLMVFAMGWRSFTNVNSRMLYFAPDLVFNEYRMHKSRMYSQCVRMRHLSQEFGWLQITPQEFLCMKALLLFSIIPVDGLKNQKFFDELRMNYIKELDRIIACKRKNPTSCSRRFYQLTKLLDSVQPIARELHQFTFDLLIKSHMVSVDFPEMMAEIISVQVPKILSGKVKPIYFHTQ
Outline: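 Using qHTS, AR-UAS-bla GripTite HEK293 cells received compound, then R1881, and were cultured 16 h at 37C/5% CO2 before a 2 h room-temperature LiveBLAzer B/G FRET substrate step and fluorescence measurement.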

[16] = molecular target: Androgen receptor (Homo sapiens) (UniProt P10275); assay: qHTS assay to identify small molecule agonists of the androgen receptor (AR) signaling pathway (AID 743036; active = well fitted activation curve with a large enough effect in the signal ratio in the repeat runs, with a control signal flat, not every such curve was filed as active; the % refers to the signal ratio)
Outline: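 Reporter line: GeneBLAzer AR-UAS-bla-GripTite (HEK293). Steps: plate cells, 4 h rest, add compounds, 16 h at 37C, add LiveBLAzer B/G substrate, 2 h at RT, read fluorescence.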

[17] = molecular target: Androgen receptor (Homo sapiens) (UniProt P10275); assay: qHTS assay to identify small molecule agonists of the androgen receptor (AR) signaling pathway using the MDA cell line (AID 743040; note: nearly all actives have a fitted effect of over 20% in size)
Outline: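 Luminescence from ONE-Glo, read after 30 min at room temperature, reflects MMTV-driven luciferase in MDA-kb2 cells (AR- and GR-responsive). Treatment lasted 16 h at 37C, 0% CO2.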

[18] = molecular target: Androgen receptor (Homo sapiens) (UniProt P10275); assay: qHTS assay to identify small molecule antagonists of the androgen receptor (AR) signaling pathway using the MDA cell line (AID 743042; note: nearly all actives have a fitted effect of over 55% in size)
Outline: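 MDA-kb2 cells (human breast carcinoma, stably carrying an MMTV-luciferase reporter responsive to AR and GR) were plated at 3,000 cells/well and preincubated 5 hr at 37C, then given compound plus R1881 agonist for 16 h. ONE-Glo luminescence was read.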

[19] = qHTS assay for identifying genotoxic compounds that show differential cytotoxicity against isogenic chicken DT40 cell lines with known DNA damage response pathways - Rad54/Ku70 mutant cell line (AID 743015); note: nearly all actives have a fitted effect of over 60% in size; note: potency is the fitted concentration of half-maximal effect
% is set by controls: 0 for no effect and ±100 for the full control effect.

CCCCCCCCOc1ccc(C(=O)O)cc1
inactive: outcome [1] | Potency [2] | outcome [3] | outcome [4] | outcome [5] | Potency [6] | outcome [7] | Potency [8] | Potency [9] | Potency [10] | Potency [11] | Potency [12]

Brc1cc2ccccc2c2ccccc12
inactive: outcome [1] | Potency [2] | outcome [3] | outcome [4] | outcome [5] | Potency [6] | outcome [7] | Potency [8] | Potency [9] | Potency [13] | Potency [11] | Potency [12]

CCOc1ccc(Cc2nccc3cc(OCC)c(OCC)cc23)cc1OCC
active: Potency [10] 4.03 µM | Potency [14] 5.07 µM
inactive: fluorescence, % of fluorescein [1] -0.066% [at 18.6 µM] | fluorescence, % of fluorescent control [2] 0.019% [at 18.6 µM] | activity change [3] 0.0026% [at 18.6 µM] | fluorescence, % of fluorescent control [4] 0.116% [at 18.6 µM] | fluorescence, % of Rose Bengal [5] 0.0721% [at 18.6 µM] | fluorescence, % of fluorescent control [6] -0.0254% [at 18.6 µM] | fluorescence, % of fluorescein control [7] 0.0297% [at 18.6 µM] | fluorescence, % of fluorescent control [8] -0.0004% [at 18.6 µM] | Potency [9] | Potency [13] | Potency [15] | outcome [16] | outcome [17] | Potency [12]

O=C=Nc1cccc(C(F)(F)F)c1
active: Potency [15] 48.6 µM
inactive: outcome [1] | Potency [2] | outcome [3] | outcome [4] | outcome [5] | Potency [6] | outcome [7] | Potency [8] | Potency [9] | Potency [13] | outcome [16] | outcome [17] | Potency [12] | Potency [18]

Cc1ccc(CO)cc1
inactive: outcome [1] | Potency [2] | outcome [3] | outcome [4] | outcome [5] | Potency [6] | outcome [7] | Potency [8] | Potency [9] | Potency [10] | Potency [14] | Potency [19] | Potency [11] | Potency [12]

C/C=C\C/C=C/CCCCCCCCOC(C)=O
inactive: outcome [1] | Potency [2] | outcome [3] | outcome [4] | outcome [5] | Potency [6] | outcome [7] | Potency [8] | Potency [13] | Potency [12]
active: Potency [10] 27.3 µM | Potency [14] 27.3 µM | Potency [19] 24.3 µM

C=COCC(C)C
inactive: outcome [1] | Potency [2] | outcome [3] | outcome [4] | outcome [5] | Potency [6] | outcome [7] | Potency [8] | Potency [13] | Potency [10] | Potency [14] | Potency [19] | Potency [11] | Potency [12]

CCCCCCNC(=O)n1cc(F)c(=O)[nH]c1=O
inactive: outcome [1] | Potency [2] | outcome [3] | outcome [4] | outcome [5] | Potency [6] | outcome [7] | Potency [8] | Potency [9] | Potency [13] | Potency [12]
active: Potency [10] 8.41 µM | Potency [19] 11.9 µM

CC(C)=CCC1C(=O)N(c2ccccc2)N(c2ccccc2)C1=O
active: Potency [10] 16.8 µM | Potency [14] 16.8 µM | Potency [19] 16.8 µM
inactive: outcome [1] | Potency [2] | outcome [3] | outcome [4] | outcome [5] | Potency [6] | outcome [7] | Potency [8] | Potency [13] | Potency [11]

O=C1c2ccccc2C(=O)N1CCc1noc(-c2ccc(CN3CCCCCC3)s2)n1
inactive: outcome [1] | Potency [2] | outcome [3] | outcome [4] | outcome [5] | Potency [6] | outcome [7] | Potency [8] | Potency [13] | Potency [12]
active: Potency [10] 49.9 µM | Potency [14] 39.7 µM | Potency [19] 39.7 µM

CC(C)C=O
inactive: outcome [1] | Potency [2] | outcome [3] | outcome [4] | outcome [5] | Potency [6] | outcome [7] | Potency [8] | Potency [9] | Potency [13] | Potency [11] | Potency [12]

O=Cc1c2ccccc2c(Cl)c2ccccc12
inactive: outcome [1] | Potency [2] | outcome [3] | outcome [4] | outcome [5] | Potency [6] | outcome [7] | Potency [8] | Potency [9] | Potency [13] | Potency [14] | Potency [19] | Potency [11] | Potency [12]

OC(CCN1CCCC1)(c1ccccc1)C1CCCCC1 (centres undefined)
inactive: fluorescence, % of fluorescein [1] 6.8e-05% [at 18.6 µM] | fluorescence, % of fluorescent control [2] -0.0085% [at 18.6 µM] | activity change [3] 0.0202% [at 18.6 µM] | fluorescence, % of fluorescent control [4] -0.206% [at 18.6 µM] | fluorescence, % of Rose Bengal [5] -0.161% [at 18.6 µM] | fluorescence, % of fluorescent control [6] 0.0206% [at 18.6 µM] | fluorescence, % of fluorescein control [7] -0.0329% [at 18.6 µM] | fluorescence, % of fluorescent control [8] 0.0411% [at 18.6 µM] | Potency [9] | Potency [15] | outcome [16] | outcome [17] | Potency [12] | Potency [18]
active: Potency [10] 11.4 µM

CN1C(=O)c2ccccc2C1=O
inactive: outcome [1] | Potency [2] | outcome [3] | outcome [4] | outcome [5] | Potency [6] | outcome [7] | Potency [8] | Potency [9] | Potency [13] | Potency [12]
active: Potency [14] 68.6 µM | Potency [19] 61.1 µM

O=C(CCCN1CC=C(n2c(=O)[nH]c3ccccc32)CC1)c1ccc(F)cc1
active: Potency [10] 29.8 µM
inactive: outcome [1] | Potency [2] | outcome [3] | outcome [4] | outcome [5] | Potency [6] | outcome [7] | Potency [8] | Potency [9] | Potency [11] | Potency [12]

CC1(C)S[C@@H]2[C@H](NC(=O)C(c3ccccc3)S(=O)(=O)O)C(=O)N2[C@H]1C(=O)O (some centres undefined)
inactive: outcome [1] | Potency [2] | outcome [3] | outcome [4] | outcome [5] | Potency [6] | outcome [7] | Potency [8] | Potency [9] | Potency [10] | Potency [14] | Potency [19] | Potency [11] | Potency [12]

CC1(C)[C@H](C(=O)O)N2C(=O)C[C@H]2S1(=O)=O
inactive: outcome [1] | Potency [2] | outcome [3] | outcome [4] | outcome [5] | Potency [6] | outcome [7] | Potency [8] | Potency [13] | Potency [10] | Potency [14] | Potency [19] | Potency [11] | Potency [12]
